Results on one sequence are retold here after article PMC7862700, “An all-to-all approach to the identification of sequence-specific readers for epigenetic DNA modifications on cytosine”.

Assay in all cases: DAPPL (digital affinity profiling via proximity ligation, sequencing); 10 mM Tris-HCl pH 7.5, 50 mM NaCl, 1 mM DTT, 4% glycerol, room temperature, 30 min; GST-TFs on glutathione beads, 16-mer random dsDNA library, 0.1% formaldehyde crosslink after washing; high values mean tight binding
One test concerns the target T1, FEV (Homo sapiens, UniProt Q99581 1-238).
T1 sequence: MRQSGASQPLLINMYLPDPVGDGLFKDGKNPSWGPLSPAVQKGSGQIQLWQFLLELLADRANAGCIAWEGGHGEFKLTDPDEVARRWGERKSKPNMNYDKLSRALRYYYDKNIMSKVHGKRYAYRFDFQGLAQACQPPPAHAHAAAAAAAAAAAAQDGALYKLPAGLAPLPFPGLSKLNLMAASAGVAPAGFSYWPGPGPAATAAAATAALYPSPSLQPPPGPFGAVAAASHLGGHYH
The settings on record: protein: recombinant; tags: N-terminal GST; dsDNA, one strand shown. Summed up:
(§1)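 Binding signal is defined as a hexamer's read frequency for one factor over its frequency for the tag-only sample. To obtain reads, GST-fused human transcription factors were expressed in yeast, captured on glutathione beads, barcoded with DNA and pooled with that sample. Pools met 200 nmole of a 16-mer random double-stranded DNA library in Tris/NaCl/DTT/glycerol buffer for 30 min at room temperature before washing, 0.1% formaldehyde crosslinking, proximity ligation (BsaI/T4 ligase, 1 h, 37 °C), PCR and Illumina NextSeq500 sequencing.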

A further test has as its target ETV5 (Homo sapiens, UniProt P41161 1-510). As to conditions: protein: recombinant; tags: N-terminal GST; dsDNA, one strand shown. The method in brief:
as §1

For another test, the target named is HSF1 (Homo sapiens, UniProt Q00613 1-529). The settings on record: protein: recombinant; tags: N-terminal GST; chain copies: 3; dsDNA, one strand shown. The method in brief: as §1
For the next test, the target named is T2, SPIC (Homo sapiens, UniProt Q8N5J4 1-248).
T2 sequence: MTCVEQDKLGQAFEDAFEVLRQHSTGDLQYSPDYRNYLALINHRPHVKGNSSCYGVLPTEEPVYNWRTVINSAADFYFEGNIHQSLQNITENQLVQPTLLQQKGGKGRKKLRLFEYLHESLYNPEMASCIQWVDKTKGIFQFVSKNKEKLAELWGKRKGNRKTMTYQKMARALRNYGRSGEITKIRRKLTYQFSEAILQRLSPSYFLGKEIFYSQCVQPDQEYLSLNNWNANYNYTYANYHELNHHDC
As to conditions: protein: recombinant; tags: N-terminal GST; dsDNA, one strand shown. The method in brief:
as §1

In another test the target is ELF4 (Homo sapiens, UniProt Q99607 1-663). The settings on record: protein: recombinant; tags: N-terminal GST; dsDNA, one strand shown. The method in brief: as §1
Another test deals with T3, ELK4 (Homo sapiens, UniProt P28324-2 1-405).
T3 sequence: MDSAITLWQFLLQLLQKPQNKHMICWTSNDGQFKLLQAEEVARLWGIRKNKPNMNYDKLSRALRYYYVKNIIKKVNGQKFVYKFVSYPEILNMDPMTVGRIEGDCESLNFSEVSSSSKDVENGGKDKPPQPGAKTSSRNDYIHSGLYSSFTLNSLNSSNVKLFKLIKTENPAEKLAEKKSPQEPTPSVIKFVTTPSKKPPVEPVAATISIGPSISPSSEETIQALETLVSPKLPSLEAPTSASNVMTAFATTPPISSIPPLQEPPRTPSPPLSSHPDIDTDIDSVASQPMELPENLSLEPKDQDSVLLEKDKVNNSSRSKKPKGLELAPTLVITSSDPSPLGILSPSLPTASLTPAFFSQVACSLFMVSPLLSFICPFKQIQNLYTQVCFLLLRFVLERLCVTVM
As to conditions: protein: recombinant; tags: N-terminal GST; dsDNA, one strand shown. Summed up:
as §1

The target of the next test is T4, ETV2 (Homo sapiens, UniProt O00321 1-342).
T4 sequence: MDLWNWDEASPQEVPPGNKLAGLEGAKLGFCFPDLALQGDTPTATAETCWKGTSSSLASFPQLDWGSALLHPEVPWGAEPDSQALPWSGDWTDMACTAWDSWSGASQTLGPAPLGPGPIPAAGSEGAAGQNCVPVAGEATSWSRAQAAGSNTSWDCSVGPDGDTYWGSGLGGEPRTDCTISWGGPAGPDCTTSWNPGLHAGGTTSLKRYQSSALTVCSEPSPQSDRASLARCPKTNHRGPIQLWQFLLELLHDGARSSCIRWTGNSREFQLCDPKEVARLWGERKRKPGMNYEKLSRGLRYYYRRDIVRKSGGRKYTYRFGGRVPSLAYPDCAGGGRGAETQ
The settings on record: protein: recombinant; tags: N-terminal GST; dsDNA, one strand shown. Summed up: as §1

Another test deals with T5, ELF3 (Homo sapiens, UniProt P78545 1-371).
T5 sequence: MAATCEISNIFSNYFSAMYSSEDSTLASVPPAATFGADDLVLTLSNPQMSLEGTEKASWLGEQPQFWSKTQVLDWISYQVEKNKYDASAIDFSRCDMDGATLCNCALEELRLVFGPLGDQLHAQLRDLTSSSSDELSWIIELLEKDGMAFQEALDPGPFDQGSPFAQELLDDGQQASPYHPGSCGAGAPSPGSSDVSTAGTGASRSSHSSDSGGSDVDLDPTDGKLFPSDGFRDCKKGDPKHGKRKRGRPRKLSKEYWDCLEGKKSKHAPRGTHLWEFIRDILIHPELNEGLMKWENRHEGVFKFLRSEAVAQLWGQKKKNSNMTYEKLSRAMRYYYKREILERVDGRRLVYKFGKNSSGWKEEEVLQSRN
As to conditions: protein: recombinant; tags: N-terminal GST; dsDNA, one strand shown. The method in brief:
as §1

The target of another test is CRX (Homo sapiens, UniProt O43186 1-299). The settings on record: protein: recombinant; tags: N-terminal GST; dsDNA, one strand shown. Summed up: as §1
Another test concerns the target ETV1 (Homo sapiens, UniProt P50549 1-477). As to conditions: protein: recombinant; tags: N-terminal GST; dsDNA, one strand shown. The method in brief:
as §1

The target of a further test is T6, ERF (Homo sapiens, UniProt P50548 1-548).
T6 sequence: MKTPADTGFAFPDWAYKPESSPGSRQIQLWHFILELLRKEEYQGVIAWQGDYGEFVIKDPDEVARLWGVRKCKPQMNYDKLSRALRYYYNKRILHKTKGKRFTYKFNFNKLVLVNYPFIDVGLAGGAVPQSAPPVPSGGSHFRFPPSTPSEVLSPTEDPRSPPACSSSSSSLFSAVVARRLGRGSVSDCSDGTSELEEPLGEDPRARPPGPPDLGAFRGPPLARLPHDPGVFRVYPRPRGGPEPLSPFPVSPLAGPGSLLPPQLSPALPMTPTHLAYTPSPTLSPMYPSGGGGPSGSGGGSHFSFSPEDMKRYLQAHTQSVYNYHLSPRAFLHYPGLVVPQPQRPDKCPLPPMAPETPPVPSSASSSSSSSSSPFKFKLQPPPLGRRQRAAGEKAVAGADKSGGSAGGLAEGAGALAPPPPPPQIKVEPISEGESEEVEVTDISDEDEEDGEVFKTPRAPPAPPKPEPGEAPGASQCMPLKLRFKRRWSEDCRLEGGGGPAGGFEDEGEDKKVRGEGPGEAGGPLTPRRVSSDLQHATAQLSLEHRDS
The settings on record: protein: recombinant; tags: N-terminal GST; dsDNA, one strand shown. Summed up: as §1

In the next test the target is T7, ETV3L (Homo sapiens, UniProt Q6ZN32 1-361).
T7 sequence: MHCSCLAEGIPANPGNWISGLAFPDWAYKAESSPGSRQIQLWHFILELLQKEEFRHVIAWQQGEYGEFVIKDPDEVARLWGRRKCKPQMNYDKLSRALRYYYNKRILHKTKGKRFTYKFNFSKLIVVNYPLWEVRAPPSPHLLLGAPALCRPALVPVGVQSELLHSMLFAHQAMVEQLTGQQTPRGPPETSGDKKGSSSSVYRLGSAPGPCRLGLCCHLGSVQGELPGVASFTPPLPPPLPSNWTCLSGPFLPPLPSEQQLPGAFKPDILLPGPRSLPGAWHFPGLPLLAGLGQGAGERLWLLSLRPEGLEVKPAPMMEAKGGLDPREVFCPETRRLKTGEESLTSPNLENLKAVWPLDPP
The settings on record: protein: recombinant; tags: N-terminal GST; dsDNA, one strand shown. The method in brief: as §1

Another test addresses T8, ETS2 (Homo sapiens, UniProt P15036 1-469).
T8 sequence: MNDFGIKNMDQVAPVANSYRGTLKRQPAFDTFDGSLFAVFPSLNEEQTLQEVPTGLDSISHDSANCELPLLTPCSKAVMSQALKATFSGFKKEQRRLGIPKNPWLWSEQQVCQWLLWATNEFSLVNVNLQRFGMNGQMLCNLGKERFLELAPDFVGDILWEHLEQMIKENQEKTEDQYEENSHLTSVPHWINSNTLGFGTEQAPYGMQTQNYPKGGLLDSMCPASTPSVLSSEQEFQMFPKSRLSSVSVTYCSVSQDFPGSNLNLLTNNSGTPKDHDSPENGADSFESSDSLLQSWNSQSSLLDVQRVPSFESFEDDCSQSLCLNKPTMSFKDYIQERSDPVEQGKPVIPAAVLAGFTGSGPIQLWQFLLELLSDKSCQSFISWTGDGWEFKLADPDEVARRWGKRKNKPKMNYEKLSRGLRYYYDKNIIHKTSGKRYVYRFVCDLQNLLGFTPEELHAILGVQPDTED
As to conditions: protein: recombinant; tags: N-terminal GST; dsDNA, one strand shown. Summed up:
as §1

The next test addresses T9, SPDEF (Homo sapiens, UniProt O95238 1-335).
T9 sequence: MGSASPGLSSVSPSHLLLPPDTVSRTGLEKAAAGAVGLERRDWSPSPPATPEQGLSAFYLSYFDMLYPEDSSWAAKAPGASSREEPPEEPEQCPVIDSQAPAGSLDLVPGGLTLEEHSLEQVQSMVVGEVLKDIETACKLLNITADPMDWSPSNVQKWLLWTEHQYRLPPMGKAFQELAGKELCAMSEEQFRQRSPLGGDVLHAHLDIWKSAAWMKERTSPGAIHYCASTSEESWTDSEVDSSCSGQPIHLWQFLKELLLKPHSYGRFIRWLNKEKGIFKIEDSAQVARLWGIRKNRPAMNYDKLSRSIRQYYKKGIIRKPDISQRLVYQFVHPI
As to conditions: protein: recombinant; tags: N-terminal GST; dsDNA, one strand shown. Summed up: as §1

For a further test, the target named is T10, ETV7 (Homo sapiens, UniProt Q9Y603 1-341).
T10 sequence: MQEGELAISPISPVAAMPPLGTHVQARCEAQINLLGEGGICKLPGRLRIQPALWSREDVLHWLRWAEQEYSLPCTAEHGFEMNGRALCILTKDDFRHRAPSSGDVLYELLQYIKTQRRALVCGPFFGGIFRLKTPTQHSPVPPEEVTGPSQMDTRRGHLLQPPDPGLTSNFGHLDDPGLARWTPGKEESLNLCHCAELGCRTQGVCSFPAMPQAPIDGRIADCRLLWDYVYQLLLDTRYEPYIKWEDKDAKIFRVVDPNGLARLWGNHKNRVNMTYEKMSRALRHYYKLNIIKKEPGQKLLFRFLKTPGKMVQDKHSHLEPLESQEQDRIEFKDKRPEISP
As to conditions: protein: recombinant; tags: N-terminal GST; dsDNA, one strand shown. Summed up: as §1

The next test concerns the target T11, ELF5 (Homo sapiens, UniProt Q9UKW6-2 1-255).
T11 sequence: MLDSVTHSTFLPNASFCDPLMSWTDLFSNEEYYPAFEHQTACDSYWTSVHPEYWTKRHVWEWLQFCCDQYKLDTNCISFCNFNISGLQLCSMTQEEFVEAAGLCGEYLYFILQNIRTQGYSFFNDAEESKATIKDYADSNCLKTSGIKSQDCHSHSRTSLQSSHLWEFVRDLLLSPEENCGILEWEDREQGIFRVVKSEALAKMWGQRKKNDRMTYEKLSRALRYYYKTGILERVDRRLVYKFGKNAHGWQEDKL
The settings on record: protein: recombinant; tags: N-terminal GST; dsDNA, one strand shown. Summed up:
as §1

The next test addresses T12, ETV3 (Homo sapiens, UniProt P41162-2 1-143).
T12 sequence: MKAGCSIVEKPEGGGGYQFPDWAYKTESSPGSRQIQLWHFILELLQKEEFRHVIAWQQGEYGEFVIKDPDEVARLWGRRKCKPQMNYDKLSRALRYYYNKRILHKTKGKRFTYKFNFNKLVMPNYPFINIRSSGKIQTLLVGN
As to conditions: protein: recombinant; tags: N-terminal GST; dsDNA, one strand shown. Summed up:
as §1

Another test addresses ETV6 (Homo sapiens, UniProt P41212 1-452). The settings on record: protein: recombinant; tags: N-terminal GST; dsDNA, one strand shown. The method in brief: as §1

ETV5, sequence (P41161 whole entry): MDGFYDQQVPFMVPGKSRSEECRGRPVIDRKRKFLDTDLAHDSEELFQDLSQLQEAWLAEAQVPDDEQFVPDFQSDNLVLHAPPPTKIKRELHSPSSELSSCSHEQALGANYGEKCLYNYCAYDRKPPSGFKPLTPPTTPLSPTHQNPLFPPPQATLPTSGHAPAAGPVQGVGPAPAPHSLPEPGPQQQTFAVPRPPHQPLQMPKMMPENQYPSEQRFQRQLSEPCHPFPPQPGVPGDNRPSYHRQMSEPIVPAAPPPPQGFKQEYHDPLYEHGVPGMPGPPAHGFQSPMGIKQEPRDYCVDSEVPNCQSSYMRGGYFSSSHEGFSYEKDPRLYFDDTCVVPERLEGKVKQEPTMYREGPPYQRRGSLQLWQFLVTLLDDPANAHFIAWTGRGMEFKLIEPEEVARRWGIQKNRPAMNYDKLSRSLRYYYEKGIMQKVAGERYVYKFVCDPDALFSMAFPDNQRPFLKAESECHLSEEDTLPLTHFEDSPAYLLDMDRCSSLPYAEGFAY
HSF1, sequence (Q00613 whole entry): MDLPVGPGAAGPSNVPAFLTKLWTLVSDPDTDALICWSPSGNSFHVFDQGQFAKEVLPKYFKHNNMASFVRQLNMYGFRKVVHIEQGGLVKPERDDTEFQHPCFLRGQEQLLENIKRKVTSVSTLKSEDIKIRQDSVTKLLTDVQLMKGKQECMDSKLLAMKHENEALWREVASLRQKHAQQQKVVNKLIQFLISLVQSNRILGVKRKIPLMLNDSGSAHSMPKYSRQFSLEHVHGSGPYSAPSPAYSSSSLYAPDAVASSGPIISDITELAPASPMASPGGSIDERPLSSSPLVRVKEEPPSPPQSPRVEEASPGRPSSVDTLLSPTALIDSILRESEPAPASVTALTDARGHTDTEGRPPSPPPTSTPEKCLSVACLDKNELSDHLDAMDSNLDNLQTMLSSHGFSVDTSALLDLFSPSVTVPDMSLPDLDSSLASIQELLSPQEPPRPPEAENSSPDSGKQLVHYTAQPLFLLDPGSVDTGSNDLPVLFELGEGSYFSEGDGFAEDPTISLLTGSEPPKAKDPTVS
CRX, sequence (O43186 whole entry): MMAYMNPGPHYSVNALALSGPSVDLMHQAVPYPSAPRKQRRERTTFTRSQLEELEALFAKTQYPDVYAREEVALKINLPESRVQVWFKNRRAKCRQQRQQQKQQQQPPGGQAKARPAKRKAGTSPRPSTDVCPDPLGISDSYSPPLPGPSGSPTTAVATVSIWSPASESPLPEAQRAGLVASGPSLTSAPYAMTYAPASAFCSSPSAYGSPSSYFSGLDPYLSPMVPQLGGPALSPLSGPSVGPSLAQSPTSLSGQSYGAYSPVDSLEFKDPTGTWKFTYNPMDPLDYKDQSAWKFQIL
ETV1, sequence (P50549 whole entry): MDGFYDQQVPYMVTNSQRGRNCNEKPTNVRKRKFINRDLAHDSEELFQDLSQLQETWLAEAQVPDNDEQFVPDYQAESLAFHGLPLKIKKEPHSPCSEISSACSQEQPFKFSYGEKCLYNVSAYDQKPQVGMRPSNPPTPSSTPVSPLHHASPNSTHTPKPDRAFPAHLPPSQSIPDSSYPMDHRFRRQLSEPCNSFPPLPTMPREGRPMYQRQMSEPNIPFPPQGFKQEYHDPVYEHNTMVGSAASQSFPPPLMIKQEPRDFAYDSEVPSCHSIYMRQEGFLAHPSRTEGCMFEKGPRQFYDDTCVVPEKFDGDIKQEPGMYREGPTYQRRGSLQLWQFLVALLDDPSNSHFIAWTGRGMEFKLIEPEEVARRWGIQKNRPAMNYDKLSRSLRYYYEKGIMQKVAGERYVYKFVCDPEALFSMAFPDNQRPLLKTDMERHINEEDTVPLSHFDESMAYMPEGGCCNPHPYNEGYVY
ELF4, sequence (Q99607 whole entry): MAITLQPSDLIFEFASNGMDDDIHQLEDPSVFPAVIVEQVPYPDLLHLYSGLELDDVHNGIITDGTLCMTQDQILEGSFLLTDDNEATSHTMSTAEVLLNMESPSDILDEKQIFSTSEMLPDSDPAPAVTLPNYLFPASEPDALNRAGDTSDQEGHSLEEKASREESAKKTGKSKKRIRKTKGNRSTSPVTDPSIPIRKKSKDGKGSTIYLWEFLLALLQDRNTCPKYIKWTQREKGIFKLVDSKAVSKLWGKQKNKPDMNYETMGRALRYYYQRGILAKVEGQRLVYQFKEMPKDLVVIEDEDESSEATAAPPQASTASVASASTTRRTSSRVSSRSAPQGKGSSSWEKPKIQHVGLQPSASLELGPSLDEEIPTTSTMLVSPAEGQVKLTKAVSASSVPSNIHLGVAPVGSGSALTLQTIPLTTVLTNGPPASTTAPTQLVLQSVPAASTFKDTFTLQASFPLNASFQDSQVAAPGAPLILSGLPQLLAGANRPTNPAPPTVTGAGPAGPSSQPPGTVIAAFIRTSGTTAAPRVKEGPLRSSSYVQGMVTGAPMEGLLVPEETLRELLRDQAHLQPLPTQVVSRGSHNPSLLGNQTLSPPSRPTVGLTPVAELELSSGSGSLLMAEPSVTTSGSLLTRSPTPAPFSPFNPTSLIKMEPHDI
ETV6, sequence (P41212 whole entry): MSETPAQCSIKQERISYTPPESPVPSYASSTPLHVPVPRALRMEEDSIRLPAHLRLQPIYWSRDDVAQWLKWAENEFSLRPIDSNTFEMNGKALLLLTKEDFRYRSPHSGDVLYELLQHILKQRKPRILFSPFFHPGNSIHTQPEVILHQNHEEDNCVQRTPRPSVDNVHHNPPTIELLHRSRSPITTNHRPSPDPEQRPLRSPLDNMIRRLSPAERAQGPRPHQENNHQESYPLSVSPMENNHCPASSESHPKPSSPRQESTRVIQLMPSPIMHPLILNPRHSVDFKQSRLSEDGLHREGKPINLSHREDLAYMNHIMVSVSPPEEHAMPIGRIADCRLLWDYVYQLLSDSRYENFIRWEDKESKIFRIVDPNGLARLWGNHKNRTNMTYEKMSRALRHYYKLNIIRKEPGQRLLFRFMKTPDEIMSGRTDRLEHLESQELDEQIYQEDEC

Consider TTCATG, for which the binding signal in the test with FEV is 1.23 fold enrichment (6-mer frequency, TF over GST control); with ETV5, 1.27 fold enrichment (6-mer frequency, TF over GST control); with HSF1, 1.23 fold enrichment (6-mer frequency, TF over GST control); in the test with SPIC it was 1.35 fold enrichment (6-mer frequency, TF over GST control); with ELF4, 1.33 fold enrichment (6-mer frequency, TF over GST control); in the test with ELK4, 1.32 fold enrichment (6-mer frequency, TF over GST control). Also, the binding signal with ETV2 was 1.26 fold enrichment (6-mer frequency, TF over GST control); with ELF3, 1.27 fold enrichment (6-mer frequency, TF over GST control); with CRX, 1.16 fold enrichment (6-mer frequency, TF over GST control); with ETV1 it was 1.29 fold enrichment (6-mer frequency, TF over GST control); with ERF, 1.22 fold enrichment (6-mer frequency, TF over GST control); with ETV3L, 1.33 fold enrichment (6-mer frequency, TF over GST control). The binding signal was 1.33 fold enrichment (6-mer frequency, TF over GST control) in the test with ETS2; 1.27 fold enrichment (6-mer frequency, TF over GST control) with SPDEF; 1.35 fold enrichment (6-mer frequency, TF over GST control) with ETV7; 1.28 fold enrichment (6-mer frequency, TF over GST control) with ELF5; 1.4 fold enrichment (6-mer frequency, TF over GST control) with ETV3; 1.26 fold enrichment (6-mer frequency, TF over GST control) with ETV6.
